Experiment [1] concerns the target Bile acid receptor (Homo sapiens) (UniProt Q96RI1). Kind of experiment: ATG_IR1_CIS: Attagene CIS-FACTORIAL HepG2 Assay for human Nuclear Receptor Subfamily 1 Group H Member 4 (NR1H4), IR1 submotif (AID 2282946). To be noted: IR1 reporter transcription, actives raise or lower the signal. In a few lines: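 Readout: reporter transcript levels by RT-PCR with fluorescent capillary electrophoresis, from HepG2 cells transiently transfected with multiplexed cis-regulated reporters and dosed 24 h. Gain- or loss-of-signal fitted versus DMSO negative control.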

The nature of experiment [2]: ATG_GRE_CIS: Attagene CIS-FACTORIAL HepG2 Assay for human Glucocorticoid Response Elements (GRE) (AID 2282947). Particulars: HepG2 GRE cis-reporter, Attagene multiplex mRNA; actives raise or lower the signal. In a few lines: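 HepG2, transient cis-reporter transfection, 24 h. Reporter mRNA: RT-PCR then CE, fluorescence. Fit both directions vs DMSO.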
Experiment [3] in a line: ATG_ISRE_CIS: Attagene CIS-FACTORIAL HepG2 Assay for human Interferon Regulatory Factor 1 (IRF1) binding to an Interferon-Stimulated Response Element (ISRE) (AID 2282948). Particulars: HepG2 ISRE cis-reporter (Attagene), mRNA transcription readout; actives raise or lower the signal. The method in brief:
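Multiplexed mRNA reporter readout in human liver HepG2 cells: cis-element-driven reporters transfected, compound added for 24 h, transcripts amplified, fluorescently labelled and sized by capillary electrophoresis; curve fitting bidirectional against DMSO.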

Experiment [4] in a line: ATG_M_32_CIS: Attagene CIS-FACTORIAL HepG2 Assay for M32 Transcription Factor (Internal Marker) (AID 2282949).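 Further: background control marker of the multiplexed CIS panel rather than a real target.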 Particulars: HepG2 Attagene cis-factorial M32 reporter, mRNA; actives raise or lower the signal. In a few lines:
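Using DMSO as baseline, bidirectional curve fits were applied to reporter mRNA signals. These came from transiently transfected HepG2 cells exposed for 24 h, with RNA analysed by RT-PCR, FAM primer extension, HpaI digestion and CE.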

Experiment [5] is described as follows: ATG_M_06_CIS: Attagene CIS-FACTORIAL HepG2 Assay for M06 Transcription Factor (Internal Marker) (AID 2282950). Particulars: HepG2 Attagene CIS-FACTORIAL M06 internal marker reporter; actives raise or lower the signal. The method in brief:
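Steps: transfect HepG2 with multiplexed cis-element reporter constructs; dose chemical 24 h; extract RNA with DNase treatment; reverse-transcribe, PCR-amplify, 6-FAM label, HpaI digest; separate fragments by capillary electrophoresis. Activity fitted both directions versus DMSO.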

The target in experiment [6] is Hepatocyte nuclear factor 6 (Homo sapiens) (UniProt Q9UBC0). The experiment is described as follows: ATG_HNF6_CIS: Attagene CIS-FACTORIAL HepG2 Assay for human Hepatocyte Nuclear Factor 6 (HNF6) (AID 2282952). To be noted: HepG2 Attagene cis-factorial HNF6 reporter transcription; actives raise or lower the signal. In a few lines:
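Activity values derive from bidirectional fitting against DMSO of reporter mRNA levels, measured by capillary electrophoresis of labelled RT-PCR products from HepG2 cells exposed 24 h.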

The target in experiment [7] is Heat shock factor protein 1 (Homo sapiens) (UniProt Q00613). Kind of experiment: ATG_HSE_CIS: Attagene CIS-FACTORIAL HepG2 Assay for human Heat Shock Transcription Factor 1 (HSE) (AID 2282953). Particulars: HepG2 HSE cis-reporter, Attagene RNA transcription; actives raise or lower the signal. The method in brief:
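Cells were transfected with cis-element-driven reporter constructs, dosed for 24 h, then total RNA was reverse-transcribed and reporter cDNA amplified, FAM-labelled and digested with HpaI. Fragments were resolved by capillary electrophoresis; gain or loss was fitted against DMSO.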

Experiment [8] is described as follows: ATG_MRE_CIS: Attagene CIS-FACTORIAL HepG2 Assay for human Metal Responsive Element (MRE) (AID 2282954). To be noted: HepG2 MRE cis-reporter transcription, Attagene multiplex; actives raise or lower the signal. The method in brief:
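Readout: capillary electrophoresis of 6-FAM-labelled, HpaI-digested RT-PCR reporter products. System: HepG2 cells carrying transient multiplexed cis reporters, dosed 24 h. Analysis: bidirectional fit, DMSO baseline.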

The target in experiment [9] is Paired box protein Pax-6 (Homo sapiens) (UniProt P26367). The experiment is described as follows: ATG_Pax6_CIS: Attagene CIS-FACTORIAL HepG2 Assay for human Paired Box 6 (PAX6) (AID 2282956). Particulars: HepG2 CIS-FACTORIAL PAX6 reporter transcription, RNA readout; actives raise or lower the signal. The method in brief:
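Fluorescent RT-PCR products separated by capillary electrophoresis report PAX6-linked promoter mRNA in HepG2 cells 24 h post-dose. Curves fitted bidirectionally, DMSO as negative control.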

Experiment [10] is described as follows: ATG_PXRE_CIS: Attagene CIS-FACTORIAL HepG2 Assay for human Pregnane X Receptor Element (PXRE) (AID 2282957). Particulars: HepG2 Attagene CIS-FACTORIAL PXRE reporter, mRNA; actives raise or lower the signal. The method in brief: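 Fluorescent capillary electrophoresis of amplified reporter cDNA gave the signal, collected 24 h after dosing HepG2 cells that held transfected cis-element reporter constructs.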

A short description of experiment [11]: ATG_RORE_CIS: Attagene CIS-FACTORIAL HepG2 Assay for human RAR-related Orphan Receptor Element (RORE) (AID 2282959). To be noted: HepG2 Attagene cis-factorial RORE reporter, mRNA; actives raise or lower the signal. The method in brief:
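Transiently transfected HepG2 reporter cells were treated 24 h. Reporter transcripts were detected by RT-PCR and capillary electrophoresis, with bidirectional fitting against DMSO.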

Experiment [12] can be described thus: ATG_Sox_CIS: Attagene CIS-FACTORIAL HepG2 Assay for human SRY-box transcription factor (SOX) (AID 2282960). To be noted: HepG2 Attagene cis-factorial SOX reporter, mRNA; actives raise or lower the signal. In a few lines: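 Gain- or loss-of-signal endpoint, fitted bidirectionally with DMSO as negative control. Based on reporter mRNA from transfected HepG2 cells harvested 24 h post-treatment and quantified via RT-PCR and capillary electrophoresis.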

Experiment [13] concerns the target Transcription factor Sp1 (Homo sapiens) (UniProt P08047). The experiment is described as follows: ATG_Sp1_CIS: Attagene CIS-FACTORIAL HepG2 Assay for human Specificity Protein 1 (Sp1) (AID 2282961). Particulars: HepG2 Sp1 cis-reporter transcription, actives raise or lower the signal. The method in brief: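 Endpoint reflects endogenous Sp1 transcriptional activity, not an exogenous fusion protein: HepG2 cells with transfected cis-regulated reporters, 24 h dosing, RT-PCR/capillary electrophoresis mRNA read-out, DMSO-normalised bidirectional fit.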

Experiment [14] is described as follows: ATG_SREBP_CIS: Attagene CIS-FACTORIAL HepG2 Assay for human Sterol Regulatory Element Binding (SREBP) (AID 2282962). To be noted: HepG2 Attagene cis-factorial SREBP reporter, mRNA; actives raise or lower the signal. In a few lines: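 Endogenous factor activity is measured in HepG2 through multiplexed reporter units under cis-element control. Following a 24 h incubation, reporter transcripts are reverse-transcribed, PCR-amplified and sized by capillary electrophoresis; activity is fitted in both directions relative to DMSO.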

In experiment [15] the target is Signal transducer and activator of transcription 3 (Homo sapiens) (UniProt P40763). Kind of experiment: ATG_STAT3_CIS: Attagene CIS-FACTORIAL HepG2 Assay for human Signal Transducer and Activator of Transcription 3 (STAT3) (AID 2282963). To be noted: HepG2, Attagene cis-factorial STAT3 reporter transcription; actives raise or lower the signal. The method in brief:
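Uses human liver HepG2 transiently carrying cis-regulated reporter transcription units. Following 24 h dosing, reporter mRNA induction was detected by RT-PCR and capillary electrophoresis, analysed bidirectionally versus DMSO.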

A short description of experiment [16]: ATG_TCF_b_cat_CIS: Attagene CIS-FACTORIAL HepG2 Assay for human T-Cell-Factor with beta-catenin (TCF/b-cat) (AID 2282965). Particulars: HepG2 TCF/beta-catenin cis-reporter transcription, actives raise or lower the signal. The method in brief:
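HepG2 cells transiently transfected with multiple cis-promoter-regulated reporter transcription units, so endogenous transcription factor activity is measured. Reporter mRNA read 24 hours after dosing by RT-PCR, fluorescent labelling and capillary electrophoresis; bidirectional fitting against DMSO.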

A short description of experiment [17]: ATG_PBREM_CIS: Attagene CIS-FACTORIAL HepG2 Assay for human Phenobarbital-responsive Enhancer Module (PBREM) (AID 2282955). To be noted: HepG2 PBREM cis-reporter, Attagene multiplexed transcription; actives raise or lower the signal. The method in brief: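 Transfected liver-derived HepG2 cells exposed 24 h; PBREM reporter transcript quantified via RT-PCR and capillary electrophoresis, with activity in either direction referenced to DMSO.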

A short description of experiment [18]: ATG_TA_CIS: Attagene CIS-FACTORIAL HepG2 Assay for human TA Basal Promoter (AID 2282964). Particulars: HepG2 Attagene CIS-factorial TA basal promoter reporter; actives raise or lower the signal. The method in brief: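 Steps: transfect HepG2 with MRTUs; dose 24 h; isolate RNA, DNase-treat, reverse-transcribe; PCR and FAM-label reporter cDNA; digest with HpaI 2h at 37 C; run capillary electrophoresis. Activity fitted both directions against DMSO.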

For experiment [19], the target named is Hypoxia-inducible factor 1-alpha (Homo sapiens) (UniProt Q16665). The experiment is described as follows: ATG_HIF1a_CIS: Attagene CIS-FACTORIAL HepG2 Assay for human Hypoxia Inducible Factor 1 (HIF1A) (AID 2282951). Particulars: HepG2 Attagene cis-factorial HIF1a reporter transcription; actives raise or lower the signal. In a few lines:
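Dosed 24 h, transfected HepG2 cells yielded total RNA whose reporter transcripts were RT-PCR-amplified and sized by capillary electrophoresis using fluorescent labelling; DMSO defined baseline, with gain and loss of signal both fitted.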

Molecules are shown by their SMILES. Where a structure was tested more than once in an assay, its records may differ in their call. Calls of active or inactive are those of the source. How the source made its calls: active means hit-call score of the fitted dose curve at least 0.9, where 1 is the maximum; inactive means score below 0.9.

Transcription factor Sp1 (Homo sapiens), sequence (P08047 whole entry, looked up, the tested form may be a part): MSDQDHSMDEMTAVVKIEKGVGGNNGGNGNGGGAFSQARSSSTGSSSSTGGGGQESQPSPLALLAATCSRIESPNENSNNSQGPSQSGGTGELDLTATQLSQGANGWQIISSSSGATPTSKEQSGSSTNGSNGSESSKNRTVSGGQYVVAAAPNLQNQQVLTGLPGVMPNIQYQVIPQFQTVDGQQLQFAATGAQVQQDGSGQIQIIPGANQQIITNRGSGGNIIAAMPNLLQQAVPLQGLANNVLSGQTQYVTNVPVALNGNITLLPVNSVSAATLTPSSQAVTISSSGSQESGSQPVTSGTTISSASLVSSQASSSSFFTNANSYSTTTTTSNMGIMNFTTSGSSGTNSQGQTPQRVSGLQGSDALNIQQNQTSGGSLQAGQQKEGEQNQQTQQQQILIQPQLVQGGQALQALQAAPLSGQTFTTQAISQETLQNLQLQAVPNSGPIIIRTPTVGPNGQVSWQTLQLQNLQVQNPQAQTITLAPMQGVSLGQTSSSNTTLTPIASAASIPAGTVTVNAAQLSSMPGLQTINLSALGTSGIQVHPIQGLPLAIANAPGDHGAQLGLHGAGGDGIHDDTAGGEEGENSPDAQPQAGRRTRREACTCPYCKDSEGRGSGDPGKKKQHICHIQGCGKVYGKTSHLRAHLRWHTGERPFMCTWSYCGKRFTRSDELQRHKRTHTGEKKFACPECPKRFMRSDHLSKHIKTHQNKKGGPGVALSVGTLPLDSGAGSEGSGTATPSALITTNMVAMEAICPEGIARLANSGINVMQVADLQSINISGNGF
Hepatocyte nuclear factor 6 (Homo sapiens), sequence (Q9UBC0 whole entry, looked up): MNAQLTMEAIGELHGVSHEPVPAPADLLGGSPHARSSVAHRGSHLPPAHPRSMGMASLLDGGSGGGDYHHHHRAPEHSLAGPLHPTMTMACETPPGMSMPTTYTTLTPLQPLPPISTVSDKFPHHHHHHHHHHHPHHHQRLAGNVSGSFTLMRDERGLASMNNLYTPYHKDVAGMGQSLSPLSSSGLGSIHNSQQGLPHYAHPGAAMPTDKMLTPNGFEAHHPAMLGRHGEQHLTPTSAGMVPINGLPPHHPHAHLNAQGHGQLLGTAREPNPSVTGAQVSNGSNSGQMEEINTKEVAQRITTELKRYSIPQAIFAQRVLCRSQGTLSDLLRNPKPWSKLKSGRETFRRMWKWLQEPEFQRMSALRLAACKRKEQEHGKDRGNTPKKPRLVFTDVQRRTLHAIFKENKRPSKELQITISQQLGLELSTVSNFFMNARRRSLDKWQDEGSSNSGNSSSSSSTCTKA
Paired box protein Pax-6 (Homo sapiens), sequence (P26367 whole entry, looked up): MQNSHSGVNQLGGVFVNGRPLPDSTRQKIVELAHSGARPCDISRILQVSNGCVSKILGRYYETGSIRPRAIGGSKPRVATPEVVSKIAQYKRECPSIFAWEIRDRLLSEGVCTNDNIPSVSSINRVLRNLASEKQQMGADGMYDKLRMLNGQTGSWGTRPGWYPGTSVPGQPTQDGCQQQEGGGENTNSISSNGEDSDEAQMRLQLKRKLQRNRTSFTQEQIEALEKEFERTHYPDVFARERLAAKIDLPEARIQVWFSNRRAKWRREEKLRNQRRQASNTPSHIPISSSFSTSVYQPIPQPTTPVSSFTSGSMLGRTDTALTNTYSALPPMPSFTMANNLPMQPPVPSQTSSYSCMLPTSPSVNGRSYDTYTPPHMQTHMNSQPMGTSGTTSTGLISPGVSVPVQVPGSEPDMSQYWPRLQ
Heat shock factor protein 1 (Homo sapiens), sequence (Q00613 whole entry, looked up, the tested form may be a part): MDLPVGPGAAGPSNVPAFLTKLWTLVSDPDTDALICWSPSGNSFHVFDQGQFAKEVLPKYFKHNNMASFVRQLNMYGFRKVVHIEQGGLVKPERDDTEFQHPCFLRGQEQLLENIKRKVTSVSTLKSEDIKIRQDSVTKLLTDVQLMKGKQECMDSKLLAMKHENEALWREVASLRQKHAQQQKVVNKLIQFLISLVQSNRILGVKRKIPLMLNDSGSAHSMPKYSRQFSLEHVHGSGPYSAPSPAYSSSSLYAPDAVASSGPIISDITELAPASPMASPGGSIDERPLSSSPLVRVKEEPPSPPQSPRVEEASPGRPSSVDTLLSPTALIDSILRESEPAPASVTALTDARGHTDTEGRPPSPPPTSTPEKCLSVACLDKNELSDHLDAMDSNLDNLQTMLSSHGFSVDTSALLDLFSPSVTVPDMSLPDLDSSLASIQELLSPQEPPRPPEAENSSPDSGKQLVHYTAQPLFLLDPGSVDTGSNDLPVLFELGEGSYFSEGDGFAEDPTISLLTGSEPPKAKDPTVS
Signal transducer and activator of transcription 3 (Homo sapiens), sequence (P40763 whole entry, looked up): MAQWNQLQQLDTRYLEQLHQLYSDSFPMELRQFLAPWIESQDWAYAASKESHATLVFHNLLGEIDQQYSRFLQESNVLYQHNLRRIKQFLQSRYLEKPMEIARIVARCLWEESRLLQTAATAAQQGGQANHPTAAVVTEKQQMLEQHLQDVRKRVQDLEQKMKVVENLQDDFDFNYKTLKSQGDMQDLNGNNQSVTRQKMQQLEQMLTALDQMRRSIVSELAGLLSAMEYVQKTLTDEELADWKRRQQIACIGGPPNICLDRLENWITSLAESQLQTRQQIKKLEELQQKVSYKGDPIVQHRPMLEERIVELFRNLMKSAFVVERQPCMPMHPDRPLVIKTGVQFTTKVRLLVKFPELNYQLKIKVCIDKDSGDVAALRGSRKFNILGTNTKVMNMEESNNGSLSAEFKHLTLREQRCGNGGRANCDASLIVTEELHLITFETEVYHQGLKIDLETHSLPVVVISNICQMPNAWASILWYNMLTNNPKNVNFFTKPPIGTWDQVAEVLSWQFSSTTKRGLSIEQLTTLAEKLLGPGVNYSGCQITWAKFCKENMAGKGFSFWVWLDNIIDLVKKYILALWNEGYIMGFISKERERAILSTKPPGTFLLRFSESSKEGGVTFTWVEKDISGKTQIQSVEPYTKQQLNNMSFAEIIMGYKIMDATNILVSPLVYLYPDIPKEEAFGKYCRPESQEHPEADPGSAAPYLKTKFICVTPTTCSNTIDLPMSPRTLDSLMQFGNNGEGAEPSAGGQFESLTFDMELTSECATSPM
Hypoxia-inducible factor 1-alpha (Homo sapiens), sequence (Q16665 whole entry, looked up): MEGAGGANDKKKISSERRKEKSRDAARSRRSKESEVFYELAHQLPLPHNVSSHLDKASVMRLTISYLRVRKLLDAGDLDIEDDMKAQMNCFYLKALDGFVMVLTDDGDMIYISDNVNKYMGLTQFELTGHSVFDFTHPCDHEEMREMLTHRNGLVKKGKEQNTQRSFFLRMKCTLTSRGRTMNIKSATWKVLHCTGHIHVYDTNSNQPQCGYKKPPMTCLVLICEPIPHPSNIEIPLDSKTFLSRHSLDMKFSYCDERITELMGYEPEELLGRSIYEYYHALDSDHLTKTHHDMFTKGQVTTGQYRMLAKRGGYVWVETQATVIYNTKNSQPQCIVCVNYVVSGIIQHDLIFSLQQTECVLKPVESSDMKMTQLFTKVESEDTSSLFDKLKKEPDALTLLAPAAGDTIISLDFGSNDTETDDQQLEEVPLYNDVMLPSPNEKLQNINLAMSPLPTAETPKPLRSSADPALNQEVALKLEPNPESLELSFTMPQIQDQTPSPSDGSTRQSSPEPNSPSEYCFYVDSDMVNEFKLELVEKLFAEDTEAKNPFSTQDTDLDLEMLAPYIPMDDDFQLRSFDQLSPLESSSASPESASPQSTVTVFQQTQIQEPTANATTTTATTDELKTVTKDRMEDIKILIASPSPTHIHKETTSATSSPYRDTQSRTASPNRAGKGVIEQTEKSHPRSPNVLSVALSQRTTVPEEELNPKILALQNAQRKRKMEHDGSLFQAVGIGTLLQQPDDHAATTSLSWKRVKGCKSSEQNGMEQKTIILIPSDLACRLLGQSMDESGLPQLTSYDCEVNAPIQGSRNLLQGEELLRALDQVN
Bile acid receptor (Homo sapiens), sequence (Q96RI1 whole entry, looked up): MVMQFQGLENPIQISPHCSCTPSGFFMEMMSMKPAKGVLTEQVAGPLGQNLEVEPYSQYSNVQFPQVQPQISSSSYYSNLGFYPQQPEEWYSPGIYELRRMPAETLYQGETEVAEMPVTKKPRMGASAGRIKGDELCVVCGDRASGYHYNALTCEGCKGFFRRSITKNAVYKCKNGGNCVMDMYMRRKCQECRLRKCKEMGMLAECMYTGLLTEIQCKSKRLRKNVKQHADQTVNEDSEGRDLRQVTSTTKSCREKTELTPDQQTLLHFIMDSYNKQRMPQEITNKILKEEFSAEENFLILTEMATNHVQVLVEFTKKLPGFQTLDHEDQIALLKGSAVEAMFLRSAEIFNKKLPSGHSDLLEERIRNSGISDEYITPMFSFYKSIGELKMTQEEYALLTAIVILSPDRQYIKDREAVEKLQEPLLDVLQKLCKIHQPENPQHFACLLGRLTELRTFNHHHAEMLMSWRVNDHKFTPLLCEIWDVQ

As to `Cc1ccc2oc(CN(Cc3ccccc3)C(=O)Nc3c(F)cc(F)cc3F)c(-c3ccc(Cl)cc3)c2c1`, the outcome in experiment [1], in experiment [2], in experiment [3], in experiment [4], in experiment [5] and in [6] was inactive. The result in experiment [7], in experiment [8], in [9], in [11], in experiment [12] and in experiment [13] was inactive. For the same compound, the result in experiment [14], in experiment [15] and in experiment [16] was inactive. The concentration at half-maximal activity (AC50) in experiment [10] was 0.63 µM (active).
Consider `O=C1c2ccccc2C(=O)N1CCc1noc(-c2ccc(CN3CCCCCC3)s2)n1`, for which the outcome in [1], in experiment [3], in experiment [4], in experiment [5], in experiment [6] and in experiment [7] was inactive. Moreover, the compound was called inactive in experiment [9], in experiment [11], in experiment [12], in experiment [13], in experiment [14] and in [15]. Further, the compound was classed as inactive in experiment [18]. Further, the values for the AC50 in experiment [8], in [17] and in experiment [10] were 84.5 µM (active), 24.1 µM (active) and 2.09 µM (active), respectively.
In the case of `CC(O)CC(C)(C)O` (configuration not stated), the result in experiment [2], in experiment [3], in experiment [4], in experiment [5], in [6] and in experiment [7] was inactive. Besides, the call in [8], in experiment [9], in experiment [10], in [12], in experiment [13] and in experiment [14] was inactive. For the same compound, the call in experiment [15] and in experiment [18] was inactive. Further, the AC50 in experiment [10] was 37.5 µM (active).
For `Oc1ccc2ccccc2c1`, the outcome in experiment [2], in experiment [3], in experiment [4], in experiment [5], in experiment [19] and in experiment [6] was inactive. In addition, the compound was classed as inactive in experiment [7], in experiment [8], in experiment [9], in experiment [10], in experiment [12] and in [13]. The result in [14] and in experiment [15] was inactive. Besides, the half-maximal activity concentration (AC50) in experiment [3] was 100 µM (active).

Values taken from PubChem BioAssay (EPA / NIEHS).
